# Assay results taken from PubChem BioAssay (NCATS).
# Records with an inconclusive call do not appear. Where a call stands in place of a potency, no number is given. Activity calls are given as the source filed them. Calls follow the shape of the dose curve; as a rule, active = well fitted curve in the direction sought with a large enough effect; inconclusive = small, poorly fitted or top-dose-only effect, or another doubt; inactive = no such curve, though single readings can be large; an effect the other way counts as inactive or inconclusive.
# Tests used:
# [1] = Vero cells viability qHTS for Zika virus inhibitors (AID 1347167)
# Method in brief: (§1)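 Counter-screen for cytotoxicity of hits from NS2B-NS3 protease qHTS. Overnight-attached cells (2.5 x 10^5 cells/mL, DMEM/4% FBS) were dosed in titration, incubated 24 to 48 hours, then assayed by CellTiter Glo.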
# [2] = HepG2 cells viability qHTS for Zika virus inhibitors (AID 1347168)
# Method in brief: as §1
# [3] = Tertiary RLuc qRT-PCR qHTS assay for Zika virus inhibitors (AID 1347169); also: nearly all actives have a fitted effect of over 55% in size; also: potency is read from the fitted curve at half-maximal effect
# Method in brief: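 Vero cells (1,000 per well) plated overnight at 37 degrees C, treated with compound in DMSO, then infected with recombinant ZIKV-RLuc (Cambodian) at MOI 1-2 for 48-72 hrs. Live-cell Renilla luciferase substrate added; luminescence read after 1-1.5 hrs.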
# [4] = test system: Zika virus NS2B-NS3 protease (linked construct); experiment: 384 well plate NINDS Rhodamine confirmatory qHTS for Zika virus inhibitors (AID 1347164); conditions: rhodamine-110 peptide substrate fluorescence;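 also: fluorescence from protease cleavage of Ac-LKRR-rhodamine 110 substrate; potency is read from the fitted curve at half-maximal effect; nearly all actives have a fitted effect of over 65% in size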
# Method in brief: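 Linked protease at a final 5 nM, 30 nM or 60 nM was preincubated ~15 min with compounds, then given 10 microM Ac-LKRR-Rhodamine 110. Fluorescence (ex 485/em 538 nm) after 25 min in the dark at room temperature.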
# [5] = qHTS to identify inhibitors of the type 1 interferon - major histocompatibility complex class I in skeletal muscle: primary screen against the NCATS Pharmaceutical Collection (AID 1347407);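 also: luminescence of HiBiT knocked into endogenous HLA-B as interferon-induced MHC class I level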
# Method in brief: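 Immortalized human myoblasts (C25cl48) with HiBiT knocked into endogenous HLA-B*08:01 were stimulated with 4 ng/ml IFN-beta and treated with compounds (8-point, 1:5, top 46 uM final) for 24 h at 37 C; HiBiT lytic luminescence read.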
# [6] = target: Protein phosphatase 1D (Homo sapiens) (UniProt O15297); experiment: RapidFire Mass Spectrometry qHTS Assay for Modulators of WT P53-Induced Phosphatase 1 (WIP1) (AID 1347424);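 also: amount of dephosphorylated VEPPL-S-QETFS peptide product formed by WIP1; series mostly up to about 63 µM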
# Method in brief: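 WIP1 (10 nM final) was preincubated 1 h at room temperature with compounds in Tris-HCl pH 7.5, 30 mM MgCl2, TCEP, EGTA, BSA; 2 uM VEPPL-pS-QETFS phosphopeptide was added for 5 min, quenched with formic acid, and dephosphorylated product quantified by RapidFire MS.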
# [7] = target: Protein phosphatase 1D (Homo sapiens) (UniProt O15297); experiment: Rhodamine-PBP qHTS Assay for Modulators of WT P53-Induced Phosphatase 1 (WIP1) (AID 1347425)
# Method in brief: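 Read-out: Rhodamine-PBP fluorescence (ex 525/em 598 nm) for released Pi, read each minute for 11 min after adding 10 uM VEPPL-pS-QETFS; signal taken as f1 minus pre-substrate f0. Enzyme 5 nM WIP1 with 1 hr room-temperature compound preincubation.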
# [8] = qHTS to identify inhibitors of the type 1 interferon - major histocompatibility complex class I in skeletal muscle: primary screen against the NCATS Mechanism Interrogation Plate v5.0 (MIPE) Libary (AID 1347411); also: nearly all actives have a fitted effect of over 65% in size; also: potency is read from the fitted curve at half-maximal effect
# Method in brief: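 Immortalized human C25cl48 myoblasts with HiBit knocked into endogenous HLA-B*08:01 were stimulated with 4.0 ng/ml IFN-beta and exposed to compounds (11-point 1:3 titration, top 46 uM final) for 24 hrs at 37 C; HiBiT lytic luminescence measured.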
# [9] = qHTS to identify inhibitors of the type 1 interferon - major histocompatibility complex class I in skeletal muscle: primary screen against the NCATS LOPAC collection (AID 1347405);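 also: lytic HiBiT luminescence reporting HLA-B protein level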
# Method in brief: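 Immortalized human C25cl48 myoblasts with HiBiT knocked into endogenous HLA-B*08:01 were stimulated with 4.0 ng/ml IFN-beta and given compounds in a 7-point, 1:4.3 titration from 46 uM final; after 24 hrs, lytic HiBiT luminescence was read.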
# [10] = qHTS for inhibitors of adenylyl cyclases using a fission yeast platform: a pilot screen against the NCATS LOPAC library (AID 1347410)
# Method in brief: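 S. pombe CHP2027 (AC9-GNAS-PDE4D2) carrying a PKA-repressed fbp1-GFP reporter was exposed to LOPAC compounds (final up to 57 µM) for 18 h at 30C in the dark, in EMM with histidine, lysine and uracil; GFP gain-of-signal read by laser scanning cytometry.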
# Sequence of Protein phosphatase 1D (Homo sapiens) (O15297 whole entry, looked up): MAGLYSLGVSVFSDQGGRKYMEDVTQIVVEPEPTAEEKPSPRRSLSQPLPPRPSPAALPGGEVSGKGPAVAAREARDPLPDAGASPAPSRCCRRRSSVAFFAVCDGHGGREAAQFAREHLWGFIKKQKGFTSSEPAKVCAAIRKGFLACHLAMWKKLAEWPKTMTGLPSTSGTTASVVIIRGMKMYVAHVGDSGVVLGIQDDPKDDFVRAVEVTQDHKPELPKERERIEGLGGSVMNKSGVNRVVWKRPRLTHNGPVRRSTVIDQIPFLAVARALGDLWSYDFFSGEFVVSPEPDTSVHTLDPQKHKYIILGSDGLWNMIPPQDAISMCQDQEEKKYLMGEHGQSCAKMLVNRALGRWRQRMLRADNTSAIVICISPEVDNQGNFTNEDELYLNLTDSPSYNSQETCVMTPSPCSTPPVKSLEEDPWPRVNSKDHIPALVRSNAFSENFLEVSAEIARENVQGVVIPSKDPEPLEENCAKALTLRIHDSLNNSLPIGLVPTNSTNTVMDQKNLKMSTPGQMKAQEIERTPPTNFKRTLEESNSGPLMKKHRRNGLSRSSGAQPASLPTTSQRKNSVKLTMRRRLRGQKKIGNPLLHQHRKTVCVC
smiles,measurement,setting,value
CO[C@H]1C[C@H](O[C@@H]2/C(C)=C/C[C@@H]3C[C@@H](C[C@]4(CC[C@H](C)[C@@H](C5CCCCC5)O4)O3)OC(=O)[C@@H]3C=C(C)/C(=N/O)[C@H]4OC/C(=C\C=C\[C@@H]2C)[C@]43O)O[C@@H](C)[C@@H]1O,outcome,[1],inactive
same,outcome,[2],inactive
same,Potency,[3],inactive
Cc1cc(-c2ccc(N=Nc3ccc4c(S(=O)(=O)O)cc(S(=O)(=O)O)c(N)c4c3O)c(C)c2)ccc1N=Nc1ccc2c(S(=O)(=O)O)cc(S(=O)(=O)O)c(N)c2c1O,Potency,[4],8910 nM (active)
same,Potency,[3],inactive
O=C(OCc1ccccc1)c1ccc(O)cc1,outcome,[5],inactive
same,outcome,[6],inactive
same,outcome,[7],inactive
CCC[C@@H]1C[C@@H](C(=O)N[C@@H]([C@H]2O[C@H](SC)[C@H](O)[C@@H](O)[C@H]2O)[C@H](C)Cl)N(C)C1,Potency,[8],inactive
CC1(C)C(\C=C/C=C\C=C/C=C2/N(CCCCS(=O)(=O)O)c3ccc4ccccc4c3C2(C)C)=[N+](CCCCS(=O)(=O)[O-])c2ccc3ccccc3c21,Potency,[4],4470 nM (active)
CC(=O)Oc1cccc2c1C(=O)c1c(OC(C)=O)cc(C(=O)O)cc1C2=O,outcome,[5],inactive
same,outcome,[6],inactive
same,outcome,[7],inactive
C[C@H]1O[C@@H](O[C@H]2[C@@H](O)C[C@H](O[C@H]3[C@@H](O)C[C@H](O[C@H]4CC[C@@]5(C)[C@H](CC[C@@H]6[C@@H]5C[C@@H](O)[C@]5(C)[C@@H](C7=CC(=O)OC7)CC[C@]65O)C4)O[C@@H]3C)O[C@@H]2C)C[C@H](O)[C@@H]1O,outcome,[1],inactive
same,Potency,[3],380 nM (active)
same,Potency,[8],37 nM (active)
COc1ccc2nc(NC(=O)Nc3ccccc3)sc2c1,outcome,[5],inactive
same,outcome,[6],inactive
CC[C@H]1OC(=O)[C@H](C)[C@@H](O[C@H]2C[C@@](C)(OC)[C@@H](O)[C@H](C)O2)[C@H](C)[C@@H](O[C@@H]2O[C@H](C)C[C@H](N(C)C)[C@H]2O)[C@](C)(O)C[C@@H](C)CN(C)[C@H](C)[C@@H](O)[C@]1(C)O,Potency,[8],inactive
O=C(O)CCC(=O)c1ccc(-c2ccccc2)cc1,outcome,[5],inactive
same,outcome,[6],inactive
same,outcome,[7],inactive
CN(C)CCCSc1ccccc1NC(=O)/C=C/c1ccccc1,outcome,[5],inactive
same,outcome,[6],inactive
same,outcome,[7],inactive
C=CC[N+]1([C@H]2C[C@H]3[C@@H]4CC[C@H]5C[C@H](O)[C@@H](N6CCOCC6)C[C@]5(C)[C@H]4CC[C@]3(C)[C@H]2OC(C)=O)CCCC1,Potency,[8],inactive
Nc1ccc(N=Nc2ccccc2)c(N)n1,outcome,[5],inactive
same,outcome,[6],inactive
same,outcome,[7],inactive
CO[C@H]1O[C@@H]2O[C@@]3(C)CC[C@H]4[C@H](C)CC[C@@H]([C@H]1C)[C@@]24OO3,Potency,[8],inactive
NC[C@H]1O[C@H](O[C@H]2[C@H](O)[C@@H](O[C@H]3O[C@H](CO)[C@@H](O)[C@H](N)[C@H]3O)[C@H](N)C[C@@H]2N)[C@H](N)C[C@@H]1O,Potency,[8],inactive
O=C1c2ccccc2C(=O)c2c1ccc(O)c2O,outcome,[5],inactive
same,outcome,[6],inactive
same,outcome,[7],inactive
Oc1ccc(/C=C/c2cc(O)cc(O)c2)cc1,outcome,[9],inactive
same,outcome,[5],inactive
same,outcome,[10],inactive
same,Potency,[8],inactive
same,outcome,[6],inactive
CC(C)Cc1ccc([C@@H](C)C(=O)NS(C)(=O)=O)cc1,Potency,[8],inactive
COc1cc(C)c(/C=C/C(C)=C/C=C/C(C)=C/C(=O)O)c(C)c1C,Potency,[8],inactive
